The AC50 is the concentration giving half of the maximal activity seen.

Records with an inconclusive call do not appear. The source made the active and inactive calls. Rule for the calls, unless noted: active = hit-call score of the fitted dose curve at least 0.9, where 1 is the maximum; inactive = score below 0.9.

The source of these data is PubChem BioAssay (EPA / NIEHS).

Test [1] in a line: CCTE_Shafer_MEA_acute_spike_number: CCTE's Neural Acute Assay for Total Number of Spikes, Shafer Lab (AID 2284008).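 For AC50: curve fitted for decrease in spike count so AC50 reflects inhibitors.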 The method in brief: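 Rat primary cortical neurons on 48-well MEA plates, DIV 13 or 15, at 37 C. 40 min baseline then 40 min with compound (0.03-40 uM); spikes detected at 8x rms noise, expressed as percent change from baseline.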
Test [2] can be described thus: CCTE_Harrill_HTTr_Viability_MCF7: CCTE's 6-hour Cell Viability Assessment for the High-Throughput Transcriptomics (HTTr) Platform, in MCF-7 cells cultured in DMEM + 10% fetal bovine serum, Harrill Lab (AID 2284010). In outline:
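Propidium iodide exclusion, imaged by high-content analysis, gauged viability after a six-hour exposure across eight concentrations. Cells were MCF-7 grown in DMEM with 10% fetal bovine serum; fits run in both directions against DMSO.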

Test [3] can be described thus: CCTE_Harrill_HTTr_Apoptosis_MCF7: CCTE's 6-hour Apoptosis Assessment for the High-Throughput Transcriptomics (HTTr) Platform, in MCF-7 cells cultured in DMEM + 10% fetal bovine serum, Harrill Lab (AID 2284011). The method in brief:
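MCF-7 cells in DMEM + 10% FBS exposed 6 h to chemicals over an eight-point dilution series. Caspase-3/7 activation imaged by high-content CellEvent Green staining; fitted bidirectionally versus DMSO.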

A short description of test [4]: CCTE_Harrill_HTTr_CellCount_MCF7: CCTE's Cell Proliferation Assessment for the High-Throughput Transcriptomics (HTTr) Platform, Harrill Lab (AID 2284012; active = hit-call score of the fitted dose curve at least 0.9, where 1 is the maximum;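 note: cells exposed to compound for six hours; intended direction is loss of nuclei count meaning fewer cells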). In outline:
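Cell count from high-content imaging of Hoechst-labeled nuclei serves as viability/growth readout. Chemicals were applied to MCF-7 cells in eight concentrations for six hours, with fitting in both directions relative to DMSO.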

The nature of test [5]: CCTE_Shafer_MEA_acute_burst_number: CCTE's Neural Acute Assay for Single-Electrode Bursts, Shafer Lab (AID 2284013). The method in brief:
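Primary rat cortical neurons on 16-electrode MEA wells, DIV 13 or 15, exposed to compound (0.03-40 uM; ≥3 wells); 40-min recordings at 37 C before and after treatment. Burst count expressed as percent change from baseline, DMSO as negative control.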

Test [6] deals with DIO1 (gene 1733). In words: CCTE_GLTED_hDIO1: CCTE's human Deiodinase 1 (DIO1) Inhibition Assay, Great Lakes Toxicology and Ecology Division (GLTED) Lab (AID 2283987; active = hit-call score of the fitted dose curve at least 0.9, where 1 is the maximum;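 note: isolated human DIO1 enzyme in a cell-free setup rather than cells; enzyme activity read as free iodide liberated from substrate via Sandell-Kolthoff colorimetry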). In outline:
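Cell-free human DIO1 enzyme incubated 3 h with test chemical; iodide freed from substrate then measured by Sandell-Kolthoff absorbance. Run in triplicate; loss of signal relative to DMSO taken as inhibition.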

For `C[C@H]1C[C@@H]2[C@H]([C@@H](O)C[C@@]3(C)[C@H]2CC[C@]3(O)C(=O)CO)[C@@]2(C)C=CC(=O)C=C12`, the AC50 in test [1] and in test [5] was 3 nM (active) throughout. Besides, the result in test [2], in test [3] and in test [4] was inactive.
Consider `CCCCCCCCCCCCCC(=O)O`, for which the AC50 in test [6] was 166000 nM (active). In addition, the outcome in test [2], in test [3] and in test [4] was inactive.
Consider `Cc1cc(C2(c3cc(C)c(O)cc3C)OS(=O)(=O)c3ccccc32)c(C)cc1O`, for which the call in test [1], in test [2], in test [3] and in test [4] was inactive. Further, in test [5], the AC50 was 148 nM (active).
On to `C=CCOC(=O)CCC1CCCCC1`, for which the molecule was called inactive in test [1], in test [2], in test [3], in test [4] and in test [5].
Turning to `N#Cc1ccc(CC(=NNC(=O)Nc2ccc(OC(F)(F)F)cc2)c2cccc(C(F)(F)F)c2)cc1`, the result in test [2] was inactive.
As to `O=C(O)CN(CCN(CC(=O)O)CC(=O)O)CCN(CC(=O)O)CC(=O)O`, the result in test [2], in test [3] and in test [4] was inactive.
Consider `CC1CC(OC(=O)c2ccccc2O)CC(C)(C)C1` (centres undefined), for which the outcome in test [2], in test [3] and in test [4] was inactive.
Turning to `Cc1ccc(C(=O)c2cc(O)c(O)c([N+](=O)[O-])c2)cc1`, the result in test [2] was inactive.
In the case of `CC1(C)CCC(C)(C)c2cc(C(=O)Nc3ccc(C(=O)O)cc3)ccc21`, the result in test [2], in test [3] and in test [4] was inactive.
Consider `OCCN1CCNCC1`, for which, in test [2], the outcome was inactive.
As for `CC(CCO)CCc1ccccc1` (centres undefined), the result in test [2] and in test [3] was inactive.
Take `O=C(O)c1ccc(C(=O)O)cc1`: the outcome in test [2], in test [3] and in test [4] was inactive.
Take `CNC(=O)Oc1ccc2c(c1)[C@]1(C)CCN(C)[C@@H]1N2C`: the outcome in test [2], in test [3] and in test [4] was inactive.
Consider `CCCCO`, for which the result in test [2] and in test [3] was inactive.
For the molecule `O=C(O)CCCCCCCC(=O)O`, the outcome in test [2] was inactive.
For `CC(C)C[C@H]1C(=O)N2CCC[C@H]2[C@]2(O)O[C@](NC(=O)[C@@H]3C=C4c5cccc6[nH]c(Br)c(c56)C[C@H]4N(C)C3)(C(C)C)C(=O)N12`, the outcome in test [2], in test [3] and in test [4] was inactive.
Turning to `CC(=O)OCC=Cc1ccccc1`, the result in test [2] and in test [3] was inactive.
With `COC(C)CCO` (centres undefined), the outcome in test [2] was inactive.
Still for that read-out and setting: next, `c1ccc2sc(SN(C3CCCCC3)C3CCCCC3)nc2c1`: “inactive”.
The same measure, in the same setting: the same measure for `CNC[C@H](O)c1cccc(O)c1`: “inactive”.
As to `CCCCNC(=O)NS(=O)(=O)c1ccc(C)cc1`, the outcome in test [2], in test [3] and in test [4] was inactive.
`CCN(CC)CCOC(=O)c1ccc(N)cc1`: the outcome in test [2], in test [3] and in test [4] was inactive.
In the case of `CC(C)=CCO`, the outcome in test [2] and in test [3] was inactive.
As for `CN1Cc2c(N)cccc2C(c2ccccc2)C1` (centres undefined), the outcome in test [2] and in test [3] was inactive.
On to `CC1CCC(C(C)(C)O)CC1` (centres undefined), for which, in test [2], the outcome was inactive.
`S=C(S)NCCNC(=S)S`: the result in test [2] and in test [3] was inactive.
On to `CC1(C)[C@H]2CC[C@]1(C)[C@H](O)C2`, for which the outcome in test [2], in test [3] and in test [4] was inactive.
As to `O=C[C@H](O)[C@H](O)[C@H](O)CO`, in test [2], the result was inactive.
In the case of `CC(C)(COC(=O)c1ccccc1)COC(=O)c1ccccc1`, the call in test [1] and in test [5] was inactive.
Regarding `CN(CCOc1ccc(CC2SC(=O)NC2=O)cc1)c1ccccn1` (centres undefined), the outcome in test [2], in test [3] and in test [4] was inactive.
With `O=C(Nc1ccccc1)c1cc([N+](=O)[O-])ccc1Cl`, the outcome in test [2] and in test [3] was inactive.
Turning to `NC(N)=NC(=O)c1nc(Cl)c(N)nc1N`, the outcome in test [2] and in test [3] was inactive.
`CCN(CC)c1ccc2c(-c3ccccc3C(=O)O)c3ccc(=[N+](CC)CC)cc-3oc2c1`: the AC50 in test [2] was 394 nM (active). Moreover, the outcome in test [3] and in test [4] was inactive.
Take `NCCNCCN`: the outcome in test [1] and in test [5] was inactive.
Take `CC1(C)[C@@H]2CC[C@@]1(C)[C@H](O)C2`: the result in test [2] and in test [3] was inactive.
Consider `CCCCCCCCCCCCOCCO`, for which the result in test [2] and in test [3] was inactive.
`CC(CN1c2ccccc2Sc2ccccc21)N(C)C` (centres undefined): the outcome in test [2] and in test [3] was inactive.
Take `CCCCN`: the result in test [2] and in test [3] was inactive.
Take `Cc1cccc(C)c1C`: in test [2], the outcome was inactive.
Regarding `Cc1cccc(Nc2ccccc2C(=O)O)c1C`, the outcome in test [2] and in test [3] was inactive.
With `O=C(O)c1ccc([N+](=O)[O-])cc1`, the outcome in test [2] and in test [3] was inactive.
For the molecule `OC1OC[C@@H](O)[C@H](O)[C@H]1O` (some centres undefined), the molecule was called inactive in test [1] and in test [5].
For the molecule `CCCCCCCCC`, the outcome in test [2], in test [3] and in test [4] was inactive.
For the molecule `C=C(C)[C@@H]1CC[C@@H](C)C[C@@H]1O`, the result in test [2] and in test [4] was inactive.
Take `Cc1c(N(C)C)c(=O)n(-c2ccccc2)n1C`: the result in test [2] and in test [4] was inactive.
As to `O=[N+]([O-])c1cc(C(F)(F)F)ccc1Cl`, the outcome in test [2] and in test [4] was inactive.
As to `CC(C)Oc1ccccc1O`, the outcome in test [2], in test [3] and in test [4] was inactive.
Take `C=CCOc1nc(OCC=C)nc(OCC=C)n1`: the result in test [2] and in test [4] was inactive.
Regarding `CC1=CCC(O)(C(C)C)CC1` (centres undefined), the outcome in test [2] and in test [4] was inactive.
As for `N#Cc1ccccc1`, the outcome in test [2] and in test [4] was inactive.
With `COc1cc2ncnc(Nc3cccc(Cl)c3)c2cc1OC`, the result in test [2], in test [3] and in test [4] was inactive.
Regarding `Cc1c(Cl)c(=O)oc2cc(O)ccc12`, the result in test [2] and in test [4] was inactive.
